PubChem BioAssay (Tox21)
Results filed as inconclusive are left out. Active and inactive are the calls of the source. Unless noted, calls follow the shape of the dose curve; as a rule, active = well fitted curve in the direction sought with a large enough effect in the repeat runs; inconclusive = weak or mixed curves; inactive = no such curve, though single readings can be large; an effect the other way counts as inactive or inconclusive.

How the values were obtained:
[1] = qHTS assay to identify small molecule agonists of the progesterone receptor (PR) signaling pathway - cell viability counter screen (AID 1346799; calls by dose curve; also: nearly all actives have a fitted effect of over 45% in size)
Method in brief: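 Using the same plates as the PR reporter screen, HEK293T PR-UAS-bla cells received compounds for 16 hr at 37C and were then lysed with CellTiter-Glo; luminescence was read 30 min later at room temperature.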

[2] = qHTS assay to identify small molecule antagonists of the TGF-beta/Smad signaling pathway - cell viability counter screen (AID 1346824); also: nearly all actives have a fitted effect of over 50% in size
Method in brief: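 SBE-bla HEK 293T cells, incubated overnight, then compound plus 0.25 ng/mL TGF-beta1 (stock added) for 5 hr at 37 C. Viability was read in the same wells by CellTiter-Glo luminescence after 30 min at room temperature.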

[3] = qHTS assay to identify small molecule agonists of the TGF-beta/Smad signaling pathway - cell viability counter screen (AID 1346829); also: top concentration of the series differs between compounds; nearly all actives have a fitted effect of over 45% in size
Method in brief: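 SBE-bla HEK 293T cells plated overnight, compound exposure 5 hr at 37 C. Viability read in the same wells by CellTiter-Glo luminescence after 30 min at room temperature, following the beta-lactamase read.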

[4] = qHTS assay to identify small molecule agonists of the TGF-beta/Smad signaling pathway (AID 1346859; active = well fitted activation curve with a large enough effect in the signal ratio in the repeat runs, not every such curve was filed as active; the % refers to the signal ratio; also: series mostly up to about 77 µM)
Method in brief: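 Beta-lactamase reporter activity downstream of Smad binding elements was measured in stably transfected HEK 293T cells; compounds were incubated for 5 hr, substrate for 2 hr at room temperature.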

[5] = molecular target: Thyrotropin-releasing hormone receptor (Homo sapiens) (UniProt P34981); assay: qHTS assay to identify small molecule antagonists of the thyrotropin-releasing hormone receptor (TRHR) signaling pathway (AID 1346877; active = well fitted inhibition curve with a large enough effect in the repeat runs, not every such curve was filed as active; also: series mostly up to about 51 µM)
Thyrotropin-releasing hormone receptor (Homo sapiens), sequence (P34981 whole entry, looked up): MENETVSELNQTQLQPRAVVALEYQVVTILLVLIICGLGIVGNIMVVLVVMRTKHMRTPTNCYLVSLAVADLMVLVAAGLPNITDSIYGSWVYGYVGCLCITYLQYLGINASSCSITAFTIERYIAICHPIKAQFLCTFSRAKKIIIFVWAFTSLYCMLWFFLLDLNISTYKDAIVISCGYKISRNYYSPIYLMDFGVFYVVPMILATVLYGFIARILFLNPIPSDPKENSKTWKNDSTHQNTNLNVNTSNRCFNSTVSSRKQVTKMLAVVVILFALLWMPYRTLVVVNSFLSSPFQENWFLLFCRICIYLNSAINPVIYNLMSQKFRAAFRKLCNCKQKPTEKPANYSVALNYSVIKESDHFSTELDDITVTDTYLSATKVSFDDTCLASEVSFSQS
Method in brief: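 TRHR-expressing HEK293 cells were seeded, cultured 18 h at 37 °C, then loaded with calcium dye for 2 h. Compounds were pre-incubated 5 min at room temperature before 1 nM TRH (final) was added, and kinetic fluorescence was recorded for 3 min.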

[6] = molecular target: Thyrotropin-releasing hormone receptor (Homo sapiens) (UniProt P34981); assay: qHTS assay to identify small molecule agonists of the thyrotropin-releasing hormone receptor (TRHR) signaling pathway (AID 1346891; calls by dose curve; also: series mostly up to about 58 µM)
Method in brief: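 Overnight-plated (18 h, 37 °C, 5% CO2) TRHR-Hek293 cells; 2 h calcium dye at 37 °C; compound in DMSO; 3-min kinetic fluorescence read.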

[7] = Human pregnane X receptor (PXR) small molecule agonists, qHTS cell viability counter screen (AID 1346977); also: nearly all actives have a fitted effect of over 50% in size
Method in brief: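 After a 5hr pre-incubation, PXR-Luc HepG2 cells received compounds plus positive control in DMSO and were kept 24hr at 37C. Cell viability was quantified by fluorescence from CellTiter-Fluor added for the final hour.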

[8] = Caspase-3/7 induction in HepG2 cells by small molecules, qHTS assay (AID 1346978); also: nearly all actives have a fitted effect of over 15% in size
Method in brief: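 Wild-type HepG2 cells, 2,000/well, settled 5 hr at 37 C and 5% CO2, then compound-treated for 17 hr; caspase-3/7 activity read by luminescent Caspase-Glo 3/7 after 30 min at room temperature.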

[9] = Caspase-3/7 induction in CHO-K1 cells by small molecules, qHTS cell viability counter screen (AID 1346979); also: nearly all actives have a fitted effect of over 35% in size; also: potency is read from the fitted curve at half-maximal effect
Method in brief: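 Multiplexed with Caspase-Glo 3/7 in CHO-K1 cells, this counter screen added CellTiter-Fluor after 16hr of compound exposure and recorded fluorescence 1hr later.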

[10] = Caspase-3/7 induction in CHO-K1 cells by small molecules, qHTS assay (AID 1346980); also: nearly all actives have a fitted effect of over 15% in size
Method in brief: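 Wild-type CHO-K1 cells exposed to compounds for 17hr at 37 C, 5% CO2. Caspase-3/7 activity then measured by Caspase-Glo 3/7 luminescence after 30min at room temperature.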

[11] = Caspase-3/7 induction in HepG2 cells by small molecules, qHTS cell viability counter screen (AID 1346981); also: series mostly up to about 92 µM; nearly all actives have a fitted effect of over 30% in size
Method in brief: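 Wild-type HepG2 cells (2,000/well) were allowed to settle for 5 hr at 37 C, 5% CO2, then dosed with compounds in DMSO by pin transfer. After 16 hr at 37 C, CellTiter-Fluor was added and fluorescence read 1 hr later.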

[12] = molecular target: Nuclear receptor subfamily 1 group I member 2 (Homo sapiens) (UniProt O75469); assay: Human pregnane X receptor (PXR) small molecule agonists, qHTS assay (AID 1346982); also: nearly all actives have a fitted effect of over 35% in size; also: potency is read from the fitted curve at half-maximal effect
Nuclear receptor subfamily 1 group I member 2 (Homo sapiens), sequence (O75469 whole entry, looked up): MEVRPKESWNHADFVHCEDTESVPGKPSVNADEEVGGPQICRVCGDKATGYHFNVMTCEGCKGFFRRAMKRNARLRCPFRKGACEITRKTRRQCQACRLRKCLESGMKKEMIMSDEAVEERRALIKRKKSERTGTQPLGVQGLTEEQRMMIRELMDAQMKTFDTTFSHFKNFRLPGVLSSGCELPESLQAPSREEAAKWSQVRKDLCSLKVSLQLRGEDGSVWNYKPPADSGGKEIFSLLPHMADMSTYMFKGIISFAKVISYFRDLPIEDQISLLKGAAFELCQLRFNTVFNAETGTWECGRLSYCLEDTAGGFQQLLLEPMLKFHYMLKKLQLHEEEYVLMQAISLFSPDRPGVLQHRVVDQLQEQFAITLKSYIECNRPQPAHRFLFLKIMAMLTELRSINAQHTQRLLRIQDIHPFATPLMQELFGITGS
Method in brief: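 PXR-Luc HepG2 cells (CYP3A4 promoter-driven luciferase) were seeded in medium with 5% charcoal-stripped FBS, left 5 hr at 37 C, then exposed to compounds in DMSO for 24 hr. Luminescence was read after ONE-Glo addition.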

[13] = molecular target: Cytochrome P450 2D6 (Homo sapiens) (UniProt P10635); assay: Cytochrome P450 Family 2 Subfamily D Member 6 (CYP2D6) small molecule antagonists: luciferase reporter qHTS assay (AID 1671196); also: nearly all actives have a fitted effect of over 50% in size; also: potency is read from the fitted curve at half-maximal effect; as to activity change, negative = inhibition: series mostly up to about 120 µM
Cytochrome P450 2D6 (Homo sapiens), sequence (P10635 whole entry, looked up): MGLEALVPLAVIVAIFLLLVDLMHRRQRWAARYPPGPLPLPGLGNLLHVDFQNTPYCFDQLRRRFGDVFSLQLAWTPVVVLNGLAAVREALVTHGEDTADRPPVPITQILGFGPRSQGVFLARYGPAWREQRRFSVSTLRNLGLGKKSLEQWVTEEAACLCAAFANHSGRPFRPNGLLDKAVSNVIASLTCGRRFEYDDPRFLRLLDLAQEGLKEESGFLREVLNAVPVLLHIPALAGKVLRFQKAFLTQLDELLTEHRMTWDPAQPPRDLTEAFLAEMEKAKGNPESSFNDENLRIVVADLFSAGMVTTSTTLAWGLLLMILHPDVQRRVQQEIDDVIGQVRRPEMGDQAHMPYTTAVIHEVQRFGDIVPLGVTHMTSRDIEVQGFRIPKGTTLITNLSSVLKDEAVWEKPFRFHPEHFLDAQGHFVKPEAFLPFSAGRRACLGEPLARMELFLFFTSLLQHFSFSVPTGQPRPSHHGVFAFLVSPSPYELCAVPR
Method in brief: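 CYP2D6 enzyme–substrate mix was held with compound for 10 min at room temperature, then NADPH regeneration solution was added and the reaction ran 1 h at room temperature. Luciferin product was detected by luminescence after 20 min with detection reagent.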

[14] = molecular target: Cytochrome P450 2C19 (Homo sapiens) (UniProt P33261); assay: Cytochrome P450 Family 2 Subfamily C Member 19 (CYP2C19) small molecule antagonists: luciferase reporter qHTS assay (AID 1671197); also: nearly all actives have a fitted effect of over 65% in size; also: potency is read from the fitted curve at half-maximal effect; as to activity change, negative = inhibition: series mostly up to about 120 µM
Cytochrome P450 2C19 (Homo sapiens), sequence (P33261 whole entry, looked up): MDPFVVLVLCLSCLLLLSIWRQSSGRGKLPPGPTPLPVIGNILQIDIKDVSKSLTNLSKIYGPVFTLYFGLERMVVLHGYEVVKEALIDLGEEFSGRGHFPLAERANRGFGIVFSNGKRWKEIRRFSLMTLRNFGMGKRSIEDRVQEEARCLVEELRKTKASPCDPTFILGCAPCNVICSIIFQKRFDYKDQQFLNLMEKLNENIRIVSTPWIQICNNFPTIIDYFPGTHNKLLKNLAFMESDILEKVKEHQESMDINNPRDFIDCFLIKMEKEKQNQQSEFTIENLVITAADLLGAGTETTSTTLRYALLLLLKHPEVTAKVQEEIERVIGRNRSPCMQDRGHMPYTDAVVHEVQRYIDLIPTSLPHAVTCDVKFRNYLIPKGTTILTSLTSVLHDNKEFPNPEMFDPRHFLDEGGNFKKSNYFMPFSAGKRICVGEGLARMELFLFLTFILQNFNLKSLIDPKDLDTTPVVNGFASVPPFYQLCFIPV
Method in brief: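 P450-Glo CYP2C19 system: enzyme-substrate mix with compound 10 min at room temperature, then NADPH regeneration solution, 1 h at 37C. Proluciferin-to-luciferin conversion detected by luminescence after 20 min with detection reagent; ketoconazole as positive control.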

[15] = molecular target: Cytochrome P450 2C9 (Homo sapiens) (UniProt P11712); assay: Cytochrome P450 Family 2 Subfamily C Member 9 (CYP2C9) small molecule antagonists: luciferase reporter qHTS assay (AID 1671198); also: nearly all actives have a fitted effect of over 50% in size; also: potency is read from the fitted curve at half-maximal effect; as to activity change, negative = inhibition: series mostly up to about 120 µM
Cytochrome P450 2C9 (Homo sapiens), sequence (P11712 whole entry, looked up): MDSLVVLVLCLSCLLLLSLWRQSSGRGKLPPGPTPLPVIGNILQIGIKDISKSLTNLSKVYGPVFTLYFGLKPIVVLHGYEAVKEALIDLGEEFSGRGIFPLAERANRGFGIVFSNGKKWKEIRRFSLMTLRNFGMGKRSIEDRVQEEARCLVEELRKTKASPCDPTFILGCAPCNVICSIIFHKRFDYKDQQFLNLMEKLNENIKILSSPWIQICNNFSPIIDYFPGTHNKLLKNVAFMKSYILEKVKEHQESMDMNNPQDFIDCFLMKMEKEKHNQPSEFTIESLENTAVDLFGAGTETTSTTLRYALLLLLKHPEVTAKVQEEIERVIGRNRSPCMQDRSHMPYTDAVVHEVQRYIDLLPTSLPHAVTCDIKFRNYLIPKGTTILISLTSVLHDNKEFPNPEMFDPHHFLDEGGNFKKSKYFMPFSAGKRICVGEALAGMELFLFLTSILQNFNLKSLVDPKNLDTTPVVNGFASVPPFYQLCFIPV
Method in brief: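 P450-Glo proluciferin substrate with CYP2C9 enzyme; 10 min RT preincubation, then NADPH regeneration 1 h at 37C; luciferin detection reagent 20 min RT, luminescence in relative luminescence units.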

[16] = molecular target: Cytochrome P450 1A2 (Homo sapiens) (UniProt P05177); assay: Cytochrome P450 Family 1 Subfamily A Member 2 (CYP1A2) small molecule antagonists: luciferase reporter qHTS assay (AID 1671199); also: nearly all actives have a fitted effect of over 50% in size; also: potency is read from the fitted curve at half-maximal effect; as to activity change, negative = inhibition: series mostly up to about 120 µM
Cytochrome P450 1A2 (Homo sapiens), sequence (P05177 whole entry, looked up): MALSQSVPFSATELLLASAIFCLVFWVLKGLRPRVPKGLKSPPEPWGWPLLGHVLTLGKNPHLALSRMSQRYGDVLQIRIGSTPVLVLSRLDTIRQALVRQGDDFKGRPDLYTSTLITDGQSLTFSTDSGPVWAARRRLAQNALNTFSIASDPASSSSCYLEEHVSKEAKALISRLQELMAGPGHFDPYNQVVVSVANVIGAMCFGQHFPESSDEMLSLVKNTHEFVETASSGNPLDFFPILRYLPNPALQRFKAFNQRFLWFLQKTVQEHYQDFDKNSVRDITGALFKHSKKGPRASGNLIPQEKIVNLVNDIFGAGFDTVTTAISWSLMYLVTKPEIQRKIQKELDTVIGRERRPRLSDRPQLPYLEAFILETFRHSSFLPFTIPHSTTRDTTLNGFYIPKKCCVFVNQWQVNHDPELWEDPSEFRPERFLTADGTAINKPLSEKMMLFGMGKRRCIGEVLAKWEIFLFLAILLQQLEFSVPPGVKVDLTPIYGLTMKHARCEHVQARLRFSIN
Method in brief: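 Human CYP1A2 activity measured with a P450-Glo proluciferin substrate; compounds in DMSO preincubated 10 min at room temperature with enzyme-substrate mix, then NADPH regeneration system added for 1 h. Luciferin detection reagent, 20 min, luminescence read.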

[17] = molecular target: Voltage-gated inwardly rectifying potassium channel KCNH2 (Homo sapiens) (UniProt Q12809); assay: Human Ether-a-go-go-Related Gene (hERG) channel small molecule antagonists: fluorescence cell-based qHTS assay (AID 1671200)
Voltage-gated inwardly rectifying potassium channel KCNH2 (Homo sapiens), sequence (Q12809 whole entry, looked up): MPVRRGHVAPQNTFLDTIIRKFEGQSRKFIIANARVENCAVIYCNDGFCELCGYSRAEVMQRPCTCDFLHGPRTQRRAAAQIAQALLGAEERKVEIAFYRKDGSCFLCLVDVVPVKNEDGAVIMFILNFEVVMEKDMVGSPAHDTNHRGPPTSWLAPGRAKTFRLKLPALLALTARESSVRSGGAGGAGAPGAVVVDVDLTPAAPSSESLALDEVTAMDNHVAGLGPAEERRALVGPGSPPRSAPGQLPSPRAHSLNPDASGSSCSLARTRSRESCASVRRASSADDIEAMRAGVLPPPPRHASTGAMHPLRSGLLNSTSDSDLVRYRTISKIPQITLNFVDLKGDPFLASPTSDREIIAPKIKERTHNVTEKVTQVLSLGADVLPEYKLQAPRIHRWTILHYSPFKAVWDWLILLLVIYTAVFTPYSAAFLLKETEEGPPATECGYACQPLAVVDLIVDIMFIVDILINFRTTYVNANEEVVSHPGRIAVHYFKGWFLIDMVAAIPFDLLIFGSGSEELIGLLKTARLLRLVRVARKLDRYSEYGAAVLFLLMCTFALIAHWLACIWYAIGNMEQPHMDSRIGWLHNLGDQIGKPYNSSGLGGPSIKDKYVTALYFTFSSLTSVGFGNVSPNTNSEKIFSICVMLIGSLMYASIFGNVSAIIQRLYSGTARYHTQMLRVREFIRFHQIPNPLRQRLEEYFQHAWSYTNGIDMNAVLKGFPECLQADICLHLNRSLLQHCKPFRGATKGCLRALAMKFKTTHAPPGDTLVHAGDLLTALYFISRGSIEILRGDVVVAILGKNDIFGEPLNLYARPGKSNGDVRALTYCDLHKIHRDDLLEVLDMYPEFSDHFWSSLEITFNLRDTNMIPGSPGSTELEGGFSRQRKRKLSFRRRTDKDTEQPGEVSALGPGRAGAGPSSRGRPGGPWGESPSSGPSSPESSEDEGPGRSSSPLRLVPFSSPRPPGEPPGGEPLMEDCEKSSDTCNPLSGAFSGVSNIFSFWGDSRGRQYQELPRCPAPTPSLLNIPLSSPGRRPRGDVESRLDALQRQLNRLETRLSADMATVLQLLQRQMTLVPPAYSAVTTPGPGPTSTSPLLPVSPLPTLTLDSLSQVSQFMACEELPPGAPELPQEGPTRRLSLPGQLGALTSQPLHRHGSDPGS
Method in brief: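 Cell line hERG-U2OS; dye FluxOR II, 1 h RT dark; Tl+ stimulus; ex 480/em 540 nm, read each second for 2 min.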
% is scaled to controls: 0 for no effect and ±100 for the full control effect.

C/C=C/C(=O)C1=C(C)C=CCC1(C)C
inactive: Potency [1] | Potency [2] | Potency [3] | outcome [4] | Potency [5] | Potency [6] | Potency [7] | Potency [8] | Potency [9] | Potency [10] | Potency [11] | Potency [12] | Potency [13] | Potency [14] | Potency [15] | Potency [16] | Potency [17]

O=C1CCC(=O)N1
inactive: Potency [1] | Potency [2] | Potency [3] | outcome [4] | Potency [5] | Potency [6] | Potency [7] | Potency [8] | Potency [9] | Potency [10] | Potency [11] | Potency [12] | Potency [13] | Potency [14] | Potency [15] | Potency [16] | Potency [17]

O=C(O)CN(CCCN(CC(=O)O)CC(=O)O)CC(=O)O
inactive: activity change, negative = cytotoxicity [1] -13.8% [at 19 µM] | viability change, negative = cytotoxic [2] 5.13% [at 15.8 µM] | activity change, negative = cytotoxicity [3] -5.77% [at 15.8 µM] | activation [4] 0.66% [at 15.8 µM] | activity, negative = inhibition [5] -1.06% [at 10.5 µM] | activation [6] 0.0527% [at 11.8 µM] | caspase activation [8] 0.754% [at 19 µM] | caspase-3/7 activation [10] 5.17% [at 19 µM] | activity change, negative = cytotoxicity [11] -12.2% [at 19 µM] | activation [12] 1.69% [at 19 µM] | activity change, negative = inhibition [13] 2.09% [at 23.6 µM] | activity change, negative = inhibition [14] -5.87% [at 23.6 µM] | activity change, negative = inhibition [15] -3.48% [at 23.6 µM] | activity change, negative = inhibition [16] -0.26% [at 23.6 µM]
active: Potency [9] 11.6 µM

Oc1cccc2c(O)cccc12
active: Potency [9] 54.5 µM | Potency [12] 54.5 µM | Potency [13] 39.9 µM | Potency [14] 17.8 µM | Potency [15] 22.4 µM | Potency [16] 22.4 µM
inactive: Potency [1] | Potency [2] | Potency [3] | outcome [4] | Potency [5] | Potency [6] | Potency [8] | Potency [10] | Potency [11] | Potency [17]

[Cl][Eu]([Cl])[Cl]
inactive: Potency [1] | Potency [2] | Potency [3] | outcome [4] | Potency [5] | Potency [6] | Potency [7] | Potency [8] | Potency [9] | Potency [10] | Potency [11] | Potency [12] | Potency [14] | Potency [15] | Potency [16] | Potency [17]

O=C(c1ccccc1)c1ccc(Cl)cc1
inactive: Potency [1] | Potency [2] | Potency [3] | outcome [4] | Potency [5] | Potency [6] | Potency [7] | Potency [8] | Potency [10] | Potency [11] | Potency [12] | Potency [13] | Potency [17]
active: Potency [9] 61.1 µM | Potency [14] 15.9 µM | Potency [15] 15.9 µM | Potency [16] 5.03 µM

C=CC(=O)OCCOC1C2CCC1C1CC=CC12 (stereo not given)
inactive: activity change, negative = cytotoxicity [1] 1.19% [at 19 µM] | viability change, negative = cytotoxic [2] -7.56% [at 15.8 µM] | activity change, negative = cytotoxicity [3] 7.46% [at 15.8 µM] | activation [4] -4.69% [at 15.8 µM] | activity, negative = inhibition [5] 0.809% [at 10.5 µM] | activation [6] -0.0878% [at 11.8 µM] | activity change, negative = cytotoxicity [7] 5.4% [at 19 µM] | caspase activation [8] 2.88% [at 19 µM] | activity change, negative = cytotoxicity [9] 4.17% [at 19 µM] | caspase-3/7 activation [10] 0.29% [at 19 µM] | activity change, negative = cytotoxicity [11] 6.81% [at 19 µM] | activation [12] 5.97% [at 19 µM] | activity change, negative = inhibition [13] -35.4% [at 23.6 µM] | activity change, negative = inhibition [17] 2.03% [at 15.8 µM]
active: Potency [14] 19 µM

Cc1cccc(C)c1C
inactive: Potency [1] | Potency [2] | Potency [3] | outcome [4] | Potency [5] | Potency [6] | Potency [8] | Potency [9] | Potency [10] | Potency [11] | Potency [12] | Potency [13] | Potency [14] | Potency [15] | Potency [17]

CCCC(C)C=O (stereo not given)
inactive: Potency [1] | Potency [2] | Potency [3] | outcome [4] | Potency [5] | Potency [6] | Potency [7] | Potency [8] | Potency [9] | Potency [10] | Potency [11] | Potency [12] | Potency [13] | Potency [14] | Potency [17]

Nc1ccc(Cl)c([N+](=O)[O-])c1
inactive: Potency [1] | Potency [2] | Potency [3] | outcome [4] | Potency [5] | Potency [6] | Potency [7] | Potency [8] | Potency [10] | Potency [11] | Potency [14] | Potency [17]
active: Potency [9] 54.5 µM | Potency [16] 31.7 µM

CCC(=O)OC/C=C(\C)CCC=C(C)C
inactive: Potency [1] | Potency [2] | Potency [3] | outcome [4] | Potency [5] | Potency [6] | Potency [7] | Potency [8] | Potency [9] | Potency [10] | Potency [11] | Potency [12] | Potency [13] | Potency [17]

Cc1ccc2sc3cccc(C)c3c2c1
inactive: Potency [1] | Potency [2] | Potency [3] | outcome [4] | Potency [5] | Potency [6] | Potency [8] | Potency [9] | Potency [10] | Potency [11] | Potency [12] | Potency [14] | Potency [15] | Potency [17]

COc1c(Br)cc(Br)c(C)c1Br
inactive: Potency [1] | Potency [2] | Potency [3] | outcome [4] | Potency [5] | Potency [6] | Potency [7] | Potency [8] | Potency [9] | Potency [10] | Potency [11] | Potency [12] | Potency [15] | Potency [17]
active: Potency [14] 89.4 µM
